Several values for one entry are separate records, joined by “and”; a condition that tells them apart may be missing. Equal entries are not always repeated. Records with an inconclusive call do not appear. Activity calls are given as the source filed them. Unless noted, calls come from the whole dose curve; as a rule, active = well fitted curve in the direction sought with a large enough effect in the repeat runs; inconclusive = weak or mixed curves; inactive = no such curve, though single readings can be large; an effect the other way counts as inactive or inconclusive.

Experiment [1] can be described thus: qHTS assay for small molecule agonists of the p53 signaling pathway (AID 651631; calls by dose curve; note: nearly all actives have a fitted effect of over 15% in size). The essentials: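 Agonist mode screen using a stably integrated beta-lactamase gene under p53 response elements in HCT-116 cells. Compound exposure lasts 16 h at 37 °C; fluorescence intensity is measured following 2 h FRET substrate loading.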
The nature of experiment [2]: qHTS assay for small molecules that induce genotoxicity in human embryonic kidney cells expressing luciferase-tagged ATAD5 (AID 651632). Note: nearly all actives have a fitted effect of over 15% in size. In outline: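 ATAD5-luc HEK293T, 2,000 cells/well; cpd or DMSO pin-transferred; 16 hr, 37C/5% CO2; Amplite 30 min RT; luminescence.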
(Quantitative high-throughput screening tests each substance at several concentrations.)

Experiment [3] can be described thus: qHTS assay for small molecule agonists of the p53 signaling pathway - cell viability (AID 651633; calls by dose curve;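 note: p53RE-bla HCT reporter cells with a stable beta-lactamase p53 reporter; series mostly up to about 83 µM; nearly all actives have a fitted effect of over 30% in size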). The essentials:
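p53RE-bla cells were treated with compound for 16 hours at 37 C. Cytotoxicity was then measured as CellTiter-Glo luminescence after 30 min at room temperature.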

A short description of experiment [4]: qHTS assay for small molecules that induce genotoxicity in human embryonic kidney cells expressing luciferase-tagged ATAD5 - cell viability (AID 651634; calls by dose curve; note: nearly all actives have a fitted effect of over 25% in size). In outline: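 Fluorescence from CellTiter-Fluor, reporting protease activity within live cells, served as the viability read-out. HEK293T cells carrying luciferase-tagged ATAD5 had been treated with compound for 15.5 hr at 37C.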

Experiment [5] is described as follows: qHTS assay for small molecule disruptors of the mitochondrial membrane potential - cell viability (AID 720634; calls by dose curve;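 note: human HepG2 liver cancer cells; series mostly up to about 83 µM; nearly all actives have a fitted effect of over 20% in size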). In outline:
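Cells: HepG2, 2,000/well, attached overnight. Compound 1 hr, 37 C/5% CO2. +m-MPI dye, +CellTiter-Glo 30 min RT. Readout: luminescence (ATP).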

Experiment [6] can be described thus: qHTS assay for small molecule disruptors of the mitochondrial membrane potential (AID 720635). Note: potency is the fitted concentration of half-maximal effect. In outline: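 HepG2 cells exposed to compound 1 hr at 37C, then Mito-MPS dye 30 min. Ratio read of aggregate (540/590 nm) versus monomer (490/535 nm) fluorescence.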
Experiment [7] can be described thus: qHTS assay to test for compound auto fluorescence at 590 nm (red) in HepG2 cells (AID 720674). In outline:
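HepG2 cells, 2,000 per well in MEM with 10% FBS, attached overnight at 37 C, then got 23 nL compound or DMSO. After 1 hr at 37 C, 5% CO2, red fluorescence was read at 540/590 nm against Rose Bengal sodium as reference.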

Experiment [8] in a line: qHTS assay to test for compound auto fluorescence at 535 nm (green) in HepG2 cells (AID 720675).
Experiment [9] in a line: qHTS assay to test for compound auto fluorescence at 460 nm (blue) in HEK293 cells (AID 720678). The essentials: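 Blue-channel (Ex/Em 405/460 nm) intensity measured in HEK293 cultures after overnight compound exposure at 37C; signal expressed relative to triamterene. Cells plated 2,000 per well in 10% dialyzed FBS medium and allowed 4-5 hr to attach.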
Experiment [10] in a line: qHTS assay to test for compound auto fluorescence at 590 nm (red) in HEK293 cells (AID 720679). In outline:
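Red-channel autofluorescence (Ex/Em 540/590 nm; Rose Bengal sodium reference) was measured after overnight 37C, 5% CO2 exposure of attached HEK293 cells, 2,000 per well in medium with 10% dialyzed FBS.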

Experiment [11] is described as follows: qHTS assay to test for compound auto fluorescence at 535 nm (green) in HEK293 cells (AID 720680).
Experiment [12] in a line: qHTS assay to test for compound auto fluorescence at 460 nm (blue) in HEK293 cell free culture (AID 720681). In outline: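 Compounds were added to cell-free DMEM with 10% FBS and fluorescence read directly. The blue channel used 405 nm excitation and 460 nm emission, with triamterene as the reference fluorophore.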
Experiment [13] in a line: qHTS assay to test for compound auto fluorescence at 535 nm (green) in HEK293 cell free culture (AID 720682). In outline:
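No cells present: wells hold DMEM supplemented with 10% FBS, into which compound or vehicle is pinned. Green emission is then recorded (485 nm excitation, 535 nm emission) and scaled to fluorescein.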

The nature of experiment [14]: qHTS assay to test for compound auto fluorescence at 590 nm (red) in HEK293 cell free culture (AID 720683). In outline: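 Cell-free wells of DMEM with 10% FBS received compound, and intrinsic fluorescence was read at excitation/emission 540/590 nm. Values expressed as equivalence to Rose Bengal sodium.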
Experiment [15] in a line: qHTS assay to test for compound auto fluorescence at 590 nm (red) in HepG2 cell free culture (AID 720684). The essentials: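 Compound was pinned into wells holding MEM with 10% FBS and no cells, and red fluorescence was read at Ex/Em 540/590 nm. Signal is expressed as auto fluorescence equivalency relative to Rose Bengal sodium.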
The nature of experiment [16]: qHTS assay to test for compound auto fluorescence at 460 nm (blue) in HepG2 cell free culture (AID 720685). The essentials:
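Compound (23 nL) or DMSO pinned into cell-free MEM with 10% FBS; blue fluorescence read at 405/460 nm excitation/emission, expressed as auto-fluorescence equivalency to triamterene.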

The nature of experiment [17]: qHTS assay to test for compound auto fluorescence at 535 nm (green) in HepG2 cell free culture (AID 720686).
Experiment [18] can be described thus: qHTS assay to test for compound auto fluorescence at 460 nm (blue) in HepG2 cells (AID 720687). The essentials:
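HepG2 cells in MEM with 10% FBS, attached overnight at 37 C, were exposed to compound or DMSO for 1 hr at 37 C, 5% CO2. Blue fluorescence was read at 405/460 nm, with triamterene as reference fluorophore.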

Experiment [19] addresses Glucocorticoid receptor (Homo sapiens) (UniProt P04150). Kind of experiment: qHTS assay to identify small molecule agonists of the glucocorticoid receptor (GR) signaling pathway (AID 720691; active = well fitted activation curve with a large enough effect in the signal ratio in the repeat runs, not every such curve was filed as active; the % refers to the signal ratio). The essentials: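 Fluorescence intensity from LiveBLAzer B/G FRET substrate (2 h, room temperature) reports beta-lactamase expression driven by the glucocorticoid response element in GR-bla HeLa cells after 18 h compound exposure at 37 C.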

The target is the same in experiment [20]. Kind of experiment: qHTS assay to identify small molecule antagonists of the glucocorticoid receptor (GR) signaling pathway (AID 720692; active = well fitted inhibition curve with a large enough effect in the signal ratio in the repeat runs, not every such curve was filed as active; the % refers to the signal ratio). In outline: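 HeLa GR-bla cells; cmpd + dex 5 nM final, 18 h 37 C; LiveBLAzer B/G FRET substrate 2 h RT; fluorescence intensity read. Antagonist mode, qHTS.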

Glucocorticoid receptor (Homo sapiens), sequence (P04150 whole entry, looked up): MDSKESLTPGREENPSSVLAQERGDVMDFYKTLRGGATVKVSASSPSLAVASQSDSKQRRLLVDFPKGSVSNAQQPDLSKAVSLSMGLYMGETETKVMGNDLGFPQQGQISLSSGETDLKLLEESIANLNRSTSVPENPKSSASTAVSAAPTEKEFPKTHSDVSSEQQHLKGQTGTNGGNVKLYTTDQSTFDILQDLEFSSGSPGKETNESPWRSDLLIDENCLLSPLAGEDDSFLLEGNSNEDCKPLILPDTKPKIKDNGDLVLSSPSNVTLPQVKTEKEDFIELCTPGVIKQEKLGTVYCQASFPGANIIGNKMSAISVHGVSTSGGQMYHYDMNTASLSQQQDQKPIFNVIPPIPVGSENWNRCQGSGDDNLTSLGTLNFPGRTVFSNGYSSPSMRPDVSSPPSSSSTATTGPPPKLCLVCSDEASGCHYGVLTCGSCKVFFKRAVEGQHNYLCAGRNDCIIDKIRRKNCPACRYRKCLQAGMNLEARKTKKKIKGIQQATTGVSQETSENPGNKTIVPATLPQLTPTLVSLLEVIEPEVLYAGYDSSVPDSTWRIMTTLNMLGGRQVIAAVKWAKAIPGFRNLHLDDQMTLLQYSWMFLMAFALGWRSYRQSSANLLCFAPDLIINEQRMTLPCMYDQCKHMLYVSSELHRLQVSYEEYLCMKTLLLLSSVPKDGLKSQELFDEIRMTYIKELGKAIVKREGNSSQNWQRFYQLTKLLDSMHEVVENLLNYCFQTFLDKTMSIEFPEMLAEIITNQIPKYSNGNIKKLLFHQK

As to `COCCOCCOC`, the Potency entry in [1], in experiment [2], in experiment [3], in experiment [4], in experiment [5] and in [6] was “inactive” throughout. For the same compound, the compound was called inactive in [7], in experiment [8], in experiment [9], in [10], in experiment [11] and in [12]. In addition, the call in experiment [13], in experiment [14], in [15], in experiment [16], in [17] and in experiment [18] was inactive.

For `CC1=NN(c2ccccc2)C(=O)C1`, the Potency result in [1], in experiment [2], in experiment [3], in experiment [4], in experiment [5] and in experiment [19] was “inactive” in each case. In addition, the Potency result in experiment [20] is “inactive”. In experiment [6], the Potency is 11.9 µM (active) and 61.5 µM (active). Moreover, the compound was called inactive in [7], in experiment [8], in experiment [9], in experiment [10], in [11] and in [12]. For the same compound, the outcome in [13], in experiment [14], in experiment [15], in experiment [16], in [17] and in experiment [18] was inactive.

For the compound `COC(=O)C1CCC(C(=O)OC)CC1` (stereo not given), the Potency result in experiment [1], in [2], in experiment [3], in experiment [4], in experiment [5] and in [6] was “inactive” throughout. The outcome in [7], in [8], in [9], in experiment [10], in [11] and in experiment [12] was inactive. Besides, the outcome in [13], in experiment [14], in experiment [15], in experiment [16], in [17] and in [18] was inactive.

Take `Nc1cccc(N)c1`: the Potency result in experiment [1], in [2], in experiment [3], in experiment [4] and in experiment [5] was “inactive” each time. Besides, the Potency in experiment [6] is 24 µM (active). In addition, the result in experiment [7], in experiment [8], in [9], in experiment [10], in [11] and in experiment [12] was inactive. Moreover, the compound was classed as inactive in experiment [13], in experiment [14], in experiment [15], in experiment [16], in [17] and in [18].

As to `CC(=O)OC/C=C(C)/C=C/C=C(C)/C=C/C1=C(C)CCCC1(C)C`, the Potency entry in [1], in experiment [2], in experiment [3], in experiment [4], in [5] and in [6] was “inactive” in each case. For the same compound, the compound was called inactive in experiment [7], in [8], in experiment [9], in [10], in [11] and in experiment [12]. For the same compound, the call in experiment [13], in experiment [14], in experiment [15], in experiment [16], in [17] and in experiment [18] was inactive.

Regarding `Oc1cccc(O)c1`, the Potency entry in experiment [1], in experiment [2], in experiment [3], in experiment [4], in [6] and in experiment [19] was “inactive” each time. Also, the Potency entry in [20] was “inactive”. Also, the outcome in experiment [7], in [8], in experiment [9], in experiment [10], in experiment [11] and in experiment [12] was inactive. The result in [13], in experiment [14], in experiment [15], in experiment [16], in experiment [17] and in experiment [18] was inactive.

Take `CCCCC/C(C=O)=C\c1ccccc1`: the Potency entry in [1], in experiment [2], in experiment [3], in experiment [4], in [6] and in experiment [19] was “inactive” in each case. Also, in [20], the Potency result was “inactive”. Besides, the compound was classed as inactive in [7], in experiment [8], in experiment [9], in experiment [10], in experiment [11] and in experiment [12]. Further, the compound was called inactive in experiment [13], in experiment [14], in [15], in experiment [16], in experiment [17] and in experiment [18].
